Measured values as given in PubChem BioAssay (EPA / NIEHS).
The source made the active and inactive calls. The calls were made as follows: active = hit-call score of the fitted dose curve at least 0.9, where 1 is the maximum; inactive = score below 0.9.

Tests used:
Details in all cases: mRNA level, 48 h; actives raise or lower the signal
[1] = read-out: sulfotransferase 2A1 (SULT2A1), SULT2A1 (gene 6822); assay: LTEA_HepaRG_SULT2A1: Life Technologies and Expression Analysis (LTEA) Assay for sulfotransferase 2A1 (SULT2A1) using HepaRG (AID 2283531)
Method in brief: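 Cells were plated and cultured 48 h, switched to serum-free induction medium, then dosed in duplicate for 48 h (8 concentrations, max 100 uM). RNA was isolated and SULT2A1 expression measured by qRT-PCR; gain or loss of signal fitted relative to DMSO.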

[2] = read-out: Transforming Growth Factor (TGFA), TGFA (gene 7039); assay: LTEA_HepaRG_TGFA: Life Technologies and Expression Analysis (LTEA) Assay for Transforming Growth Factor (TGFA) using HepaRG (AID 2283532)
Method in brief: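 TGFA transcript quantified by qRT-PCR (Fluidigm arrays) against three housekeeping genes, after 48 hours chemical treatment of HepaRG cells. Top concentration 100 uM with half-log dilutions, 8 points, duplicates, 0.5% DMSO.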

[3] = read-out: Transforming Growth Factor (TGFB1), TGFB1 (gene 7040); assay: LTEA_HepaRG_TGFB1: Life Technologies and Expression Analysis (LTEA) Assay for Transforming Growth Factor (TGFB1) Transporter using HepaRG (AID 2283533)
Method in brief: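 Expression change of TGFB1 in human HepaRG cells is measured after a 48 h chemical exposure, up to 100 uM in 0.5% DMSO vehicle. Curves are fitted in both directions relative to the DMSO baseline.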

TIMP1, TIMP1 (gene 7076) = assay: LTEA_HepaRG_TIMP1: Life Technologies and Expression Analysis (LTEA) Assay for TIMP1 using HepaRG (AID 2283534);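 as to outcome: TaqMan qRT-PCR signal normalized to ACTB GAPDH and POLR2A housekeeping genes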
Method in brief: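 We dosed human liver HepaRG cultures for 48 hours with up to 100 uM test chemical and measured TIMP1 expression by qRT-PCR. Activity in either direction is fitted relative to the 0.5% DMSO vehicle.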

[4] = read-out: Tumor necrosis factor receptor 1 (TNFRSF1A), TNFRSF1A (gene 7132); assay: LTEA_HepaRG_TNFRSF1A: Life Technologies and Expression Analysis (LTEA) Assay for Tumor necrosis factor receptor 1 (TNFRSF1A) using HepaRG (AID 2283535)
Method in brief: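 Expression of TNFRSF1A in human HepaRG liver cells was measured by qRT-PCR 48 h after chemical dosing (maximum 100 uM). Bidirectional curve fitting used 0.5% DMSO as baseline.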

[5] = read-out: Thyroid Hormone Responsive (THRSP), THRSP (gene 7069); assay: LTEA_HepaRG_THRSP: Life Technologies and Expression Analysis (LTEA) Assay for Thyroid Hormone Responsive (THRSP) using HepaRG (AID 2283536)
Method in brief: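 THRSP transcript quantified by Fluidigm qRT-PCR against three housekeeping genes after 48 h chemical exposure of HepaRG cells in serum-free induction medium; eight-point half-log series, top 100 uM, 0.5% DMSO vehicle, duplicate wells.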

[6] = read-out: Cellular tumor antigen p53 (Homo sapiens) (UniProt P04637); assay: LTEA_HepaRG_TP53: Life Technologies and Expression Analysis (LTEA) Assay for Tumor Protein P53 (TP53) using HepaRG (AID 2283537)
Method in brief: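 HepaRG, 48 h exposure, top 100 uM, half-log 8-point, 0.5% DMSO vehicle, duplicates. Read: TP53 mRNA by TaqMan qRT-PCR, normalised to ACTB/GAPDH/POLR2A; bidirectional fit vs DMSO.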

[7] = read-out: UDP glucuronosyltransferase (UGT1A1), UGT1A1 (gene 54658); assay: LTEA_HepaRG_UGT1A1: Life Technologies and Expression Analysis (LTEA) Assay for UDP glucuronosyltransferase (UGT1A1) using HepaRG (AID 2283538)
Method in brief: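 UGT1A1 transcript level, measured by qRT-PCR with three housekeeping genes for normalization, after 48 h treatment of human HepaRG cells (0.5% DMSO, duplicates, up to 100 uM, half-log steps, 8 points). Curves fit both directions against DMSO baseline.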

[8] = read-out: UDP glucuronosyltransferase (UGT1A6), UGT1A6 (gene 54578); assay: LTEA_HepaRG_UGT1A6: Life Technologies and Expression Analysis (LTEA) Assay for UDP glucuronosyltransferase (UGT1A6) using HepaRG (AID 2283539)
Method in brief: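 Endpoint is UGT1A6 transcript induction or loss in a human liver cell line, quantified by TaqMan qRT-PCR 48 h after dosing. Concentrations ran from 100 uM downward in half-log steps in 0.5% DMSO; activity was fitted in both directions versus vehicle.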

[9] = read-out: X-box binding protein 1 (XBP1), XBP1 (gene 7494); assay: LTEA_HepaRG_XBP1: Life Technologies and Expression Analysis (LTEA) Assay for X-box binding protein 1 (XBP1) using HepaRG (AID 2283540)
Method in brief: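 Human HepaRG monolayers receive test chemical for 48 h across an eight-point half-log series starting at 100 uM. XBP1 mRNA gain or loss is scored against DMSO by qRT-PCR.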

Sequence of Cellular tumor antigen p53 (Homo sapiens) (P04637 whole entry, looked up): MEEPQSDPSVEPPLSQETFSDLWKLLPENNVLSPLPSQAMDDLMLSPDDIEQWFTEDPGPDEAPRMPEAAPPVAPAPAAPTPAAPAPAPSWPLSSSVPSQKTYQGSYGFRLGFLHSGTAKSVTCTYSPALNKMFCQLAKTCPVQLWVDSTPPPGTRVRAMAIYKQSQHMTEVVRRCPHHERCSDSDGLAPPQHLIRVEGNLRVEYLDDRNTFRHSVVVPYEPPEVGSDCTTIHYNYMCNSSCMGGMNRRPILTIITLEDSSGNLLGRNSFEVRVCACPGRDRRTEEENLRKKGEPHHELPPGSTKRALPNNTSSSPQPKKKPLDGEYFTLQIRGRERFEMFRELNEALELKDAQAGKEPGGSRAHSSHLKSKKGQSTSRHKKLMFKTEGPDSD

## CC[C@H](NC(=O)c1cc(F)ccc1NS(=O)(=O)c1cccc2cccnc12)c1ccccc1
[1]
  AC50: 84.8 µM (active)
[2]
  outcome: inactive
[3]
  outcome: inactive
TIMP1, TIMP1 (gene 7076)
  outcome: inactive
[4]
  outcome: inactive
[5]
  outcome: inactive
[6]
  outcome: inactive
[7]
  AC50: 11.1 µM (active)
[8]
  AC50: 47.8 µM (active)
[9]
  outcome: inactive

## OCCO
[1]
  outcome: inactive
[2]
  outcome: inactive
TIMP1, TIMP1 (gene 7076)
  outcome: inactive
[4]
  outcome: inactive
[5]
  outcome: inactive
[6]
  AC50: 9.97 µM (active)
[8]
  outcome: inactive
[9]
  outcome: inactive

## c1ccc2n[nH]nc2c1
[1]
  outcome: inactive
[2]
  outcome: inactive
[3]
  outcome: inactive
TIMP1, TIMP1 (gene 7076)
  outcome: inactive
[4]
  outcome: inactive
[5]
  outcome: inactive
[6]
  outcome: inactive
[7]
  outcome: inactive
[8]
  outcome: inactive
[9]
  outcome: inactive

## CCCCCCCCCCCCO
[2]
  outcome: inactive
TIMP1, TIMP1 (gene 7076)
  outcome: inactive
[4]
  outcome: inactive
[5]
  outcome: inactive
[6]
  outcome: inactive
[7]
  outcome: inactive
[8]
  outcome: inactive
[9]
  outcome: inactive

## CCCOC(=O)c1cc(O)c(O)c(O)c1
[2]
  outcome: inactive
TIMP1, TIMP1 (gene 7076)
  outcome: inactive
[4]
  outcome: inactive
[5]
  outcome: inactive
[6]
  outcome: inactive
[8]
  outcome: inactive
[9]
  outcome: inactive

## CCCCCCCCCC(=O)O
[2]
  outcome: inactive
[3]
  outcome: inactive
TIMP1, TIMP1 (gene 7076)
  outcome: inactive
[4]
  outcome: inactive
[5]
  outcome: inactive
[6]
  outcome: inactive
[7]
  outcome: inactive
[8]
  outcome: inactive
[9]
  outcome: inactive

## O=C=NCCCCCCN=C=O
[2]
  outcome: inactive
TIMP1, TIMP1 (gene 7076)
  outcome: inactive
[4]
  outcome: inactive
[5]
  outcome: inactive
[6]
  outcome: inactive
[8]
  outcome: inactive
[9]
  outcome: inactive

## NC(=O)c1nc(-c2cccc(-c3cc(F)ccc3OCC(F)(F)C(F)(F)F)c2)n[nH]1
[2]
  AC50: 91.2 µM (active)
TIMP1, TIMP1 (gene 7076)
  AC50: 83.2 µM (active)
[4]
  outcome: inactive
[5]
  outcome: inactive
[6]
  outcome: inactive
[7]
  AC50: 15.8 µM (active)
[8]
  AC50: 50 µM (active)
[9]
  outcome: inactive

## OC12N=C(c3ccccc3)SC1Cc1cc(Cl)ccc12 (stereo not given)
[2]
  outcome: inactive
TIMP1, TIMP1 (gene 7076)
  outcome: inactive
[4]
  outcome: inactive
[5]
  AC50: 16.2 µM (active)
[6]
  AC50: 26 µM (active)
[8]
  outcome: inactive
[9]
  AC50: 3.94 µM (active)

## CC(C)(O)c1ccc(CNC(=O)c2cccnc2Oc2ccc3nonc3c2)cc1
[2]
  outcome: inactive
[3]
  outcome: inactive
TIMP1, TIMP1 (gene 7076)
  outcome: inactive
[4]
  outcome: inactive
[5]
  AC50: 60.8 µM (active)
[6]
  outcome: inactive
[8]
  outcome: inactive
[9]
  outcome: inactive

## O=c1[nH]sc2ccccc12
[2]
  outcome: inactive
[3]
  outcome: inactive
TIMP1, TIMP1 (gene 7076)
  outcome: inactive
[4]
  outcome: inactive
[5]
  outcome: inactive
[6]
  outcome: inactive
[8]
  outcome: inactive
[9]
  outcome: inactive

## CCCC(=O)OCCC(C)C
[2]
  outcome: inactive
TIMP1, TIMP1 (gene 7076)
  outcome: inactive
[4]
  outcome: inactive
[5]
  outcome: inactive
[6]
  outcome: inactive
[7]
  outcome: inactive
[8]
  outcome: inactive
[9]
  outcome: inactive

## CCCCCCCCCCCO
[2]
  outcome: inactive
TIMP1, TIMP1 (gene 7076)
  outcome: inactive
[4]
  outcome: inactive
[5]
  outcome: inactive
[6]
  outcome: inactive
[7]
  outcome: inactive
[8]
  outcome: inactive
[9]
  outcome: inactive

## CC(C)(c1cc(Br)c(O)c(Br)c1)c1cc(Br)c(O)c(Br)c1
[2]
  AC50: 89.1 µM (active)
TIMP1, TIMP1 (gene 7076)
  outcome: inactive
[4]
  outcome: inactive
[5]
  outcome: inactive
[6]
  AC50: 89.2 µM (active)
[7]
  AC50: 78.2 µM (active)
[8]
  outcome: inactive
[9]
  outcome: inactive

## Cc1ncc(CO)c(CO)c1O
[2]
  outcome: inactive
TIMP1, TIMP1 (gene 7076)
  outcome: inactive
[4]
  outcome: inactive
[5]
  outcome: inactive
[6]
  outcome: inactive
[7]
  outcome: inactive
[8]
  outcome: inactive
[9]
  outcome: inactive

## CN(C)c1ccc(C(=C2C=CC(=[N+](C)C)C=C2)c2ccc(N(C)C)cc2)cc1
[2]
  outcome: inactive
TIMP1, TIMP1 (gene 7076)
  AC50: 74.2 µM (active)
[4]
  AC50: 8.56 µM (active)
[5]
  AC50: 2.48 µM (active)
[6]
  AC50: 23.3 µM (active)
[8]
  AC50: 10.4 µM (active)
[9]
  outcome: inactive

## CC(=O)N1CCN(c2ccc(OC[C@H]3CO[C@](Cn4ccnc4)(c4ccc(Cl)cc4Cl)O3)cc2)CC1
[2]
  AC50: 12.1 µM (active)
TIMP1, TIMP1 (gene 7076)
  AC50: 83.1 µM (active)
[4]
  AC50: 75.9 µM (active)
[5]
  AC50: 12.7 µM (active)
[6]
  AC50: 90.3 µM (active)
[7]
  AC50: 11.6 µM (active)
[8]
  AC50: 30.8 µM (active)
[9]
  outcome: inactive

## CN(C[C@@H](CC[N+]12CCC(C3CCCCC3)(CC1)CC2)c1ccc(Cl)c(Cl)c1)C(=O)c1cc(C(F)(F)F)cc(C(F)(F)F)c1
[2]
  AC50: 50 µM (active)
[3]
  AC50: 12.3 µM (active)
TIMP1, TIMP1 (gene 7076)
  AC50: 68.7 µM (active)
[4]
  outcome: inactive
[5]
  AC50: 4.72 µM (active)
[6]
  outcome: inactive
[8]
  AC50: 1.66 µM (active)
[9]
  outcome: inactive

## CC(C)(C)c1csc(-c2cc3cc(OCc4ccccc4CC(=O)O)ccc3o2)n1
[2]
  AC50: 85.4 µM (active)
[3]
  AC50: 81.9 µM (active)
TIMP1, TIMP1 (gene 7076)
  AC50: 78.4 µM (active)
[4]
  AC50: 83.2 µM (active)
[5]
  outcome: inactive
[6]
  AC50: 82.4 µM (active)
[8]
  AC50: 77.2 µM (active)
[9]
  outcome: inactive

## O=C1CCC(C2CCCCC2)CC1
[2]
  outcome: inactive
TIMP1, TIMP1 (gene 7076)
  outcome: inactive
[4]
  outcome: inactive
[5]
  outcome: inactive
[6]
  outcome: inactive
[8]
  outcome: inactive
[9]
  outcome: inactive
